Assay results reported in the supplement of paper PMC10681739.

Biological target: T1, ETS1 (UniProt P14921)
T1 sequence: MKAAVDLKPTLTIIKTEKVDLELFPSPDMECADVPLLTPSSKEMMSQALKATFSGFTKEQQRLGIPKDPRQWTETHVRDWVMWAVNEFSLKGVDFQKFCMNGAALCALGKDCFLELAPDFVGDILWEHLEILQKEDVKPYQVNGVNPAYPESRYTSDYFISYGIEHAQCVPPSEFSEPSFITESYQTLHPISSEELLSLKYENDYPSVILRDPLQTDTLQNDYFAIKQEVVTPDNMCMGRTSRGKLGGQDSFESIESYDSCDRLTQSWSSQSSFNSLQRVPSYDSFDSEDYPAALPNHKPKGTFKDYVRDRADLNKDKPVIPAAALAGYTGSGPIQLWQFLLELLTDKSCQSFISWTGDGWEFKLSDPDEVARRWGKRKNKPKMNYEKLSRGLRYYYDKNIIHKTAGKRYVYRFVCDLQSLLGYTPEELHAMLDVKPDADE
Test: TF binding intensity (PBM fluorescence), negative control probe (arbitrary fluorescence units); higher = stronger binding
Method: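 gcPBM negative-control 36-bp genomic probes lacking TF binding sites. Each was incubated with recombinant human ETS1 or RUNX1 alone and detected by antibody fluorescence. Values are medians over replicate spots (4 spots for the ETS1-RUNX1 arrays, 3 for the ETS1-ETS1 array). The probes sit in constant array flanks that are not printed.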

Sequence	TF binding intensity
CTACACATTTTAAAGAAAGAGACCACAGTTCTTTAT (protein concentration 10 nM)	122
TATCTTTATCATGATCCATTAAAGATGACAGAACTA (protein concentration 10 nM)	127
CCTGTTTGAAAGAGAAAGAGGGCAGAGTGTGACATG (protein concentration 10 nM)	160
GCCCATCATTGGAGTCCCTTGGGGGTATCTGGAGCA (protein concentration 10 nM)	161
ACCTGGCTGTCTGGCTCCTTACTTTCCACCATTTTC (protein concentration 10 nM)	132
CTGGATTTCTGTACTTTGGTTGGCTTATATTACATC (protein concentration 10 nM)	171
AAAACTAAAAGTAGAACCACCATATGATCCAGTAAT (protein concentration 1 nM)	504
CCAGTGCCCTTGAAATGAAATGGGACTTGCAAGGAG (protein concentration 10 nM)	121
CATTAGTAAACCCTTACCACACCCAAACAACAAAAG (protein concentration 1 nM)	541
ACCCTGAGCCCTCTCCCGCTCCCTGGGTCTCAGCCT (protein concentration 10 nM)	98.1
TAGTCCTGGAAAGGTCATGTCAACCCTCCTGCATAT (protein concentration 10 nM)	115
ACTCTAGTTTGTGATTTTTAAAACGTTTGAAAGCCA (protein concentration 10 nM)	124
AAATTTATCTGAGTCCAAAATCTCTCCCTTCAACCT (protein concentration 10 nM)	119
GAAATATGACAAAAAACCCCTATCCTATGATAAGTC (protein concentration 10 nM)	146
CTGTTGTTTGACTTTAGTCATCTCCTACTTTTATAG (protein concentration 10 nM)	137
CCCACTGTAATAGGCAGATACTGATGAAGTCCTGCA (protein concentration 10 nM)	147
TTAATTAAGCGGTTTATATCAAGAAAAAGGCATTTC (protein concentration 10 nM)	115
AATATCTACAGGGCTCACTCTCCCATGCTCTTCAGG (protein concentration 10 nM)	108
ATTCCAATCCTATGTGCTTTAAAGCTTCTAGACATT (protein concentration 10 nM)	119
TAAATAAATAAACACTTTAGCACATTGACTTTAGAG (protein concentration 10 nM)	111

Sequence	TF binding intensity
TATAAGGGGCTTTTCCCCTTTGGCTCAGCACTTCTC (protein concentration 10 nM)	116
TGACCGGCGCCGACCCGGGGCGCCGAGAGGCCCACC (protein concentration 10 nM)	115
TCCAGAAGCAGAGGCTGAGAGAGGGATTCTTGTGCC (protein concentration 10 nM)	112
GGCGGCGCCGGCGGCTGCGGGGTTATCTCCGCGGCC (protein concentration 10 nM)	107
CTCCTAATTCTGCATGCAACACTCTCCAGAGAGCTG (protein concentration 10 nM)	136
AGCCCGGGTGACTTGAGAGTAATTAATGTGCAAAGA (protein concentration 10 nM)	106
CCCCTCCAGACTCCCCTGACCCAGGGTGGAGGACAT (protein concentration 10 nM)	161
TGCCGTGTACTTGATCTTGTCCCACAGAATCACCTG (protein concentration 10 nM)	112
CCTGTTCTGTGTTTGGAGCCAGCAGAGCAGGGAGGA (protein concentration 10 nM)	153
TCCTCAAAATTAAGGTGCGGTGCCAGGCGCAGTGGC (protein concentration 1 nM)	374
AGAGGCATGAAAACAAATGAGACTAGGATGAGTTGG (protein concentration 10 nM)	131
ACTGCTTTTTCACACAGCATCTTAATTGGCCTGTTT (protein concentration 10 nM)	118
GAAAGAGGCACATGGTGCCTCACAGCCTCCTCCCAG (protein concentration 10 nM)	128
AGCGGGAGGGAGGCCAGGGAAGGCTGCTGGGGGTCG (protein concentration 10 nM)	142
CCTGCCTCATTTGCTCACGGGCTCCCTCCCTCAAGG (protein concentration 10 nM)	113
GCTATTTTCTCTGCTTGAACATACCGTGTACACACA (protein concentration 10 nM)	178
ACATGTCAAAGAGCTTCTTTAAGCAGTAGGTGGTTT (protein concentration 10 nM)	143
GCGTTCGAGGGACACTGGACATCTGGTGGCCCTCCA (protein concentration 10 nM)	93.7
CACAGGTTCTTCTTCAAGGGCAGGGCACTGCACCTT (protein concentration 10 nM)	110
GATAGACATATAAAAACCACAAAAATCAAAACTGCA (protein concentration 1 nM)	485
